# According to PubChem BioAssay:
# Records with an inconclusive call do not appear. For some assays here: Measured potencies and affinities stand elsewhere. Calls of active or inactive are those of the source.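 How the source made its calls, unless noted: active means at least 20% inhibition of 6-phosphogluconate dehydrogenase activity; inactive means the rest.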 Peptide text beside a SMILES is read from it. * marks the point of attachment. For = O=C*
# Assays:
# [1] = polyglutamine-triggered caspase-3 activation inhibitors, cell-based (AID 1583); settings: polyglutamine-induced caspase-3 activation, cell assay; stronger effect = higher value;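 tested at 10 µM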
# [2] = suppressors of polyQ aggregation in yeast, 75Q-TubU reporter (AID 1593); settings: Yeast 75Q polyglutamine aggregation reporter
# [3] = rescue of polyQ-huntingtin neuronal dysfunction in worms, whole organism, C. elegans mechanosensory neurons, N-terminal huntingtin (AID 1599); settings: touch response, stronger effect = higher value
# [4] = inhibitors of mitochondrial cytochrome c release, biochemical, purified mitochondria (AID 1603); settings: stronger effect = lower value;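 further: mouse liver mitochondria challenged with calcium chloride; signal normalized to the plate average as 100%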
# [5] = inhibitors of polyQ protein aggregation (AID 1604); settings: polyglutamine-induced protein aggregation inhibition assay; stronger effect = higher value; tested at 2.5 µM
# [6] = enhancers of glutamate uptake in motor neurons, MN-1 cell line (AID 1612); settings: MN-1 motor neuron cells, stronger effect = higher value;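 further: tested at 1 µM final; 0% = mean of DMSO vehicle wells on each plate; positive means more glutamate uptake than control and negative means less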
# [7] = reducers of polyQ inclusions in PC12 cells, cell-based, NGF-treated PC12, GFPQ80 (AID 1614); settings: PC12 NGF-treated GFP-polyQ80 inclusion reduction;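 further: lower means fewer inclusions and 0 means no inclusions at all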
# [8] = suppressors of polyglutamine aggregation in yeast, 75Q-TubH (AID 1616); settings: S. cerevisiae 75Q-TubH polyglutamine aggregation suppression; stronger effect = higher value
# [9] = biological target: 6-phosphogluconate dehydrogenase, decarboxylating (Homo sapiens) (UniProt P52209); assay: 6PGD enzyme inhibitors, primary screen, biochemical, human, recombinant enzyme, NADPH absorbance (AID 1159550); settings: recombinant 6PGD, NADPH absorbance 341 nm; at 10 µM; stronger effect = higher value
# 6-phosphogluconate dehydrogenase, decarboxylating (Homo sapiens), sequence (P52209 whole entry, looked up): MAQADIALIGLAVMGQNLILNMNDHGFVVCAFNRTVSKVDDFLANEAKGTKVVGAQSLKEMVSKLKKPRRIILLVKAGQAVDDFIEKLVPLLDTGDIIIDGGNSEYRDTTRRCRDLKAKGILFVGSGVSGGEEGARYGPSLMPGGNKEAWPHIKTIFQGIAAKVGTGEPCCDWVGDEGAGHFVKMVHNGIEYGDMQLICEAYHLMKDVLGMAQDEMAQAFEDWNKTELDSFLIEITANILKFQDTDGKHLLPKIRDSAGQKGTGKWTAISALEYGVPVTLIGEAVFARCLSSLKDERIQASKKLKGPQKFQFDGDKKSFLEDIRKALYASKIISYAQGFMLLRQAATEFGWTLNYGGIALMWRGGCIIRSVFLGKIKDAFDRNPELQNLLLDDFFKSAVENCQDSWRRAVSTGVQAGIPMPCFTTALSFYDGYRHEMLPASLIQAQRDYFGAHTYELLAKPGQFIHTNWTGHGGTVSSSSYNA
# [10] = liver-stage malaria parasite growth inhibition, primary screen, cell-based, HepG2, luciferase luminescence, HepG2 viability (AID 624349; in the data active means parasite load remaining mostly below about 12%, no sharp cut-off; inactive means mostly above about 10%;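 further: 100% = mean of DMSO negative control wells on the same plate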); settings: P. berghei liver stage in HepG2, luciferase luminescence, concentration not given here; parasite load remaining: stronger effect = lower value; viability: measured here: HepG2 viability without parasites
# [11] = biological target: Mitogen-activated protein kinase 7 (Homo sapiens) (UniProt Q13164); assay: ERK5 transactivation activators in reporter cells, primary screen, cell-based, HTS (AID 1508626;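 active means luciferase signal above three times the same-plate solvent-only control wells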;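 further: luciferase driven by Gal4-ERK5 fusion binding five Gal4 sites before minimal TATA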); settings: HeLa Gal4-ERK5 transactivation, 18 h, at 5 µM, stronger effect = higher value
# Mitogen-activated protein kinase 7 (Homo sapiens), sequence (Q13164 whole entry, looked up, the tested form may be a part): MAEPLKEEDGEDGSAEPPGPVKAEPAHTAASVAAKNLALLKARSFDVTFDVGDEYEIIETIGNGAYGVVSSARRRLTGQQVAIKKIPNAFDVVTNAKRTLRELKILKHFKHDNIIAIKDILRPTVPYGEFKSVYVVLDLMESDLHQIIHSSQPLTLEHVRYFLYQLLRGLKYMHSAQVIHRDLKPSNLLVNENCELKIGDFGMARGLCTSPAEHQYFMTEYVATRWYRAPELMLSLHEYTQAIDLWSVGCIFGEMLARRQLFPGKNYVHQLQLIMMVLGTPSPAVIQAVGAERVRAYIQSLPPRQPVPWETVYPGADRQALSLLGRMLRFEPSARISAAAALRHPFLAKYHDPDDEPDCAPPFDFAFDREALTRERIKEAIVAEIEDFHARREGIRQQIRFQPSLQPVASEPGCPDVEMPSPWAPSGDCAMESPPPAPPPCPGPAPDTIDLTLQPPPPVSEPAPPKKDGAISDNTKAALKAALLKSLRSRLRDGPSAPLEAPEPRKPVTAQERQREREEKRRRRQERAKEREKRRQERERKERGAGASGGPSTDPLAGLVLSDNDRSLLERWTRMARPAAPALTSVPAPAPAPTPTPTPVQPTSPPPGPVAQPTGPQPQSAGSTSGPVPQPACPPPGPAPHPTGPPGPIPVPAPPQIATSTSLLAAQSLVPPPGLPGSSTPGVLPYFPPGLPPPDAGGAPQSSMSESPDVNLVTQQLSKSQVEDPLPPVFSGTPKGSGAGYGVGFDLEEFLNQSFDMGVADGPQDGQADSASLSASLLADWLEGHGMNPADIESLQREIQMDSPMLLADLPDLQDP
# [12] = protection against mutant huntingtin cytotoxicity, PC12 cells, LDH release (AID 1610); settings: PC12 mutant huntingtin toxicity, final LDH at 4 uM, stronger effect = lower value
smiles,measurement,setting,value
CSCCC(NC=O)C(=O)NC(Cc1ccccc1)C(=O)O (stereo not drawn) (For-Met-Phe-OH; configuration not given here),inhibition,[1],0.6%
same,score,[2],1.4
same,rescue above control,[3],4.29
same,cytochrome c release ratio,[4],1.19
same,inhibition of aggregation,[5],59.3%
same,glutamate uptake change,[6],0%
same,inclusion score,[7],2
same,aggregation suppression score,[8],0.985
same,inhibition,[9],6.92% (inactive)
CSCCC(NC=O)C(=O)NC(CC(C)C)C(=O)NC(Cc1ccccc1)C(=O)O (configuration not stated),score,[2],1
same,rescue above control,[3],6.28
same,cytochrome c release ratio,[4],1.31
same,inhibition of aggregation,[5],53.9%
same,glutamate uptake change,[6],14.5%
same,inclusion score,[7],1
same,aggregation suppression score,[8],1.49
same,inhibition,[9],3.38% (inactive)
COC(=O)C(C)c1ccc(C(=O)c2cccs2)cc1 (configuration not stated),parasite load remaining,[10],119% (inactive)
same,viability,[10],76.5%
same,inhibition,[9],-13.2% (inactive)
same,luciferase signal,[11],44 AU (inactive)
COc1cc2ccc(=O)oc2c(O)c1O,inhibition,[9],13.8% (inactive)
same,luciferase signal,[11],76 AU (inactive)
COc1ccc(/C=C/c2cc(O)cc(O[C@@H]3O[C@H](CO)[C@@H](O)[C@H](O)[C@H]3O)c2)cc1O,inhibition,[1],4.89%
same,score,[2],1.27
same,rescue above control,[3],-0.21
same,cytochrome c release ratio,[4],0.78
same,inhibition of aggregation,[5],12.9%
same,glutamate uptake change,[6],4.82%
same,inclusion score,[7],2
same,aggregation suppression score,[8],1.41
same,inhibition,[9],-5.87% (inactive)
CC(=O)O[C@H]1CC[C@@]2(C)[C@H](CC[C@@H]3[C@@H]2CC[C@]2(C)[C@@H]4[C@H](C[C@@H]32)O[C@]2(CC[C@@H](C)CO2)[C@H]4C)C1,inhibition,[9],13.5% (inactive)
same,luciferase signal,[11],44 AU (inactive)
N[C@H](C(=O)O)[C@@H]1CC(Cl)=NO1,inhibition,[1],-15.5%
same,score,[2],0.51
same,rescue above control,[3],-2.47
same,cytochrome c release ratio,[4],0.83
same,inhibition of aggregation,[5],25.5%
same,glutamate uptake change,[6],6.6%
same,inclusion score,[7],1
same,aggregation suppression score,[8],0.115
same,inhibition,[9],7.5% (inactive)
COC(=O)[C@H]1[C@H]2C[C@H]3c4[nH]c5cc(OC)ccc5c4CCN3C[C@H]2C[C@@H](OC(=O)c2cc(OC)c(OC)c(OC)c2)[C@@H]1OC,inhibition,[1],-6.47%
same,score,[2],1.04
same,rescue above control,[3],-3.75
same,cytochrome c release ratio,[4],1.13
same,inhibition of aggregation,[5],26.7%
same,glutamate uptake change,[6],8.81%
same,inclusion score,[7],2.5
same,aggregation suppression score,[8],0.976
same,inhibition,[9],0.174% (inactive)
same,luciferase signal,[11],92 AU (inactive)
O=C(O)c1cc(O)ccc1O,inhibition,[1],-0.2%
same,score,[2],0.92
same,rescue above control,[3],-5.86
same,cytochrome c release ratio,[4],0.99
same,inhibition of aggregation,[5],72.2%
same,glutamate uptake change,[6],-11.6%
same,inclusion score,[7],2
same,aggregation suppression score,[8],0.337
same,inhibition,[9],-15.2% (inactive)
CCC(C)C(N)C(=O)N1CCCC1C(=O)NC(C(=O)O)C(C)CC (configuration not stated),inhibition,[1],-6.01%
same,score,[2],1.3
same,rescue above control,[3],1.96
same,cytochrome c release ratio,[4],0.74
same,inhibition of aggregation,[5],14.9%
same,glutamate uptake change,[6],11.9%
same,inclusion score,[7],2
same,aggregation suppression score,[8],1.44
same,inhibition,[9],-1.23% (inactive)
COc1ccc(C(C)=O)c(OC)c1,inhibition,[9],-3.95% (inactive)
same,luciferase signal,[11],76 AU (inactive)
Cc1cc(=O)c2c(O)cc(O)c(C)c2o1,inhibition,[9],9.08% (inactive)
same,luciferase signal,[11],132 AU (inactive)
CC(=O)N[C@@H](CCC(=O)O)C(=O)O,inhibition,[1],24.8%
same,score,[2],1.29
same,rescue above control,[3],9.63
same,cytochrome c release ratio,[4],1.22
same,inhibition of aggregation,[5],74.1%
same,glutamate uptake change,[6],-6.23%
same,inclusion score,[7],2
same,aggregation suppression score,[8],1.35
same,parasite load remaining,[10],196% (inactive)
same,viability,[10],71.4%
same,inhibition,[9],13.8% (inactive)
CC(C)=CCC1=C(O)c2ccccc2C(=O)C1=O,inhibition,[1],-24.2%
same,score,[2],0.21
same,rescue above control,[3],6.74
same,cytochrome c release ratio,[4],0.7
same,inhibition of aggregation,[5],77.5%
same,normalised LDH release,[12],0.727
same,glutamate uptake change,[6],-3.48%
same,inclusion score,[7],2
same,aggregation suppression score,[8],0.0579
same,parasite load remaining,[10],85.5% (inactive)
same,viability,[10],63.9%
same,inhibition,[9],-1.8% (inactive)
same,luciferase signal,[11],60 AU (inactive)
NCCCCC(N)C(=O)NC(Cc1ccc(O)cc1)C(=O)NC(CCCCN)C(=O)O (stereo not drawn) (H-Lys-Tyr-Lys-OH; configuration not given here),inhibition,[1],-30.8%
same,score,[2],3.85
same,rescue above control,[3],16.1
same,cytochrome c release ratio,[4],0.94
same,inhibition of aggregation,[5],37.2%
same,glutamate uptake change,[6],-3.42%
same,inclusion score,[7],1
same,aggregation suppression score,[8],1.25
same,inhibition,[9],13.2% (inactive)
COc1ccc(CC(=O)c2ccc(O)cc2O)cc1,inhibition,[9],17.5% (inactive)
same,luciferase signal,[11],76 AU (inactive)
OC[C@H]1O[C@@](CO)(O[C@H]2O[C@H](CO)[C@@H](O)[C@H](O)[C@H]2O)[C@@H](O[C@H]2O[C@H](CO)[C@@H](O)[C@H](O)[C@H]2O)[C@@H]1O,inhibition,[9],15.1% (inactive)
same,luciferase signal,[11],60 AU (inactive)
C=C1C(=O)OC2CC1C(OC(C)=O)C/C(C)=C/CC/C(C)=C\CCC2(C)O (configuration not stated),inhibition,[9],10.9% (inactive)
same,luciferase signal,[11],16 AU (inactive)
C[C@H](CCC(=O)O)[C@H]1CC[C@H]2[C@@H]3CC[C@@H]4C[C@H](O)CC[C@]4(C)[C@H]3C[C@H](O)[C@]12C,inhibition,[9],-3.07% (inactive)
same,luciferase signal,[11],28 AU (inactive)
COc1cc(O)c2c(=O)c(O)c(-c3ccc(O)c(O)c3)oc2c1,inhibition,[9],4.95% (inactive)
same,luciferase signal,[11],144 AU (inactive)
CC(=O)OC1C[C@@]2(C)[C@H](c3ccoc3)OC(=O)[C@H]3O[C@]32[C@@]2(C)C1[C@]1(C)C(C[C@H]2OC(C)=O)C(C)(C)[C@H](OC(C)=O)C[C@@H]1OC(C)=O (some centres not stated),inhibition,[9],-3.59% (inactive)
same,luciferase signal,[11],24 AU (inactive)
CC(N)C(=O)NC(Cc1ccccc1)C(=O)O (configuration not stated),inhibition,[1],17.1%
same,score,[2],1.2
same,rescue above control,[3],1.23
same,cytochrome c release ratio,[4],1.13
same,inhibition of aggregation,[5],77.8%
same,glutamate uptake change,[6],2.41%
same,inclusion score,[7],2
same,aggregation suppression score,[8],1.4
same,inhibition,[9],16.4% (inactive)
CC12CCC3c4ccc(OCc5ccccc5)cc4CCC3C1C[C@@H](O)[C@@H]2O (some centres not stated),inhibition,[1],-24.8%
same,score,[2],-1.62
same,rescue above control,[3],18.3
same,cytochrome c release ratio,[4],1.14
same,inhibition of aggregation,[5],88.8%
same,glutamate uptake change,[6],-1.58%
same,aggregation suppression score,[8],-0.303
same,inhibition,[9],-6.08% (inactive)
CSCCC(N)C(=O)NC(CC(C)C)C(=O)NC(Cc1ccccc1)C(=O)O (configuration not stated),inhibition,[1],18.9%
same,score,[2],1.68
same,rescue above control,[3],2.33
same,cytochrome c release ratio,[4],0.77
same,inhibition of aggregation,[5],67.8%
same,glutamate uptake change,[6],4.95%
same,inclusion score,[7],2
same,aggregation suppression score,[8],1.32
same,inhibition,[9],9.25% (inactive)
CSCCC(NC=O)C(=O)NC(C)C(=O)O (configuration not stated),inhibition,[1],3.66%
same,score,[2],1.03
same,rescue above control,[3],3.86
same,cytochrome c release ratio,[4],1.14
same,inhibition of aggregation,[5],81.6%
same,glutamate uptake change,[6],9.47%
same,inclusion score,[7],2
same,aggregation suppression score,[8],1.3
same,inhibition,[9],11.9% (inactive)
COc1ccc2c(c1)CC[C@@H]1[C@@H]2CC[C@]2(C)[C@@H](O)CC[C@@H]12,inhibition,[9],-8.02% (inactive)
same,luciferase signal,[11],36 AU (inactive)
C=C1CCC2C(CC2(C)C)C(=C)CC/C1=N/O (configuration not stated),inhibition,[9],16.7% (inactive)
same,luciferase signal,[11],88 AU (inactive)
NC(N)=NCCC[C@@H](NC(=O)[C@@H](N)Cc1ccc(O)cc1)C(=O)O,inhibition,[1],-8.49%
same,score,[2],1.34
same,rescue above control,[3],13.2
same,cytochrome c release ratio,[4],0.94
same,inhibition of aggregation,[5],77%
same,glutamate uptake change,[6],17.2%
same,inclusion score,[7],2
same,aggregation suppression score,[8],1.22
same,inhibition,[9],7.11% (inactive)
CCOC(=O)C(Cc1ccc(O)cc1)NC(C)=O (configuration not stated),inhibition,[1],-16.6%
same,score,[2],1.58
same,rescue above control,[3],3.83
same,cytochrome c release ratio,[4],0.88
same,inhibition of aggregation,[5],-1.73%
same,glutamate uptake change,[6],-5.84%
same,inclusion score,[7],2
same,aggregation suppression score,[8],0.981
same,parasite load remaining,[10],109% (inactive)
same,viability,[10],69%
same,inhibition,[9],-22.2% (inactive)
same,luciferase signal,[11],72 AU (inactive)
CCC(=O)O[C@H]1CC[C@H]2[C@@H]3CCc4cc(O)ccc4[C@H]3CC[C@]12C,inhibition,[9],-10.1% (inactive)
same,luciferase signal,[11],24 AU (inactive)
